Data as given in PubChem BioAssay (Tox21).
Records with an inconclusive call do not appear. Activity calls are given as the source filed them. Calls come from the whole dose curve.

Target: 5-hydroxytryptamine receptor 2A (Homo sapiens) (UniProt P28223)
Assay: 5-hydroxytryptamine receptor 2A (HTR2A) small molecule agonists, cell-based qHTS assay (AID 1963587); note: nearly all actives have a fitted effect of over 30% in size
Conditions: HTR2A-CHO cells, calcium flux fluorescence, agonist mode; series mostly up to 76.8 µM; activation: at the top concentration
Source text: National Center for Advancing Translational Sciences [NCATS]
Division of Preclinical Innovation [DPI]
U.S. Environmental Protection Agency [EPA]
National Institutes of Environmental Health Sciences [NIEHS]
National Toxicology Program [NTP]
U.S. Food and Drug Administration [FDA]
The HTR2A receptor is a subtype of the 5-HT2 receptor that belongs to the serotonin receptor family and is a G protein-coupled receptor (GPCR). The HTR2A-CHO cell line stably expressing human 5-hydroxytryptamine receptor 2A (HTR2A) can be used for screening agonists of interactions between 5-HT2 and its ligands. The HTR2A-CHO calcium flux assay is a homogeneous fluorescence-based assay for detecting the intracellular calcium level using FDSS kinetic plate reader system.
HTR2A-CHO cells were dispensed at 2000 cells/3uL/well in 1536-well black-clear bottom plates using a Multidrop Dispenser. After the assay plates were incubated at a 37 C/5% CO2 incubator for 18 h, 3 uL of Dye Loading Buffer was transferred to the assay plate by a Flying Reagent Dispenser. The assay plates were incubated at 37 C for 1h. For agonist mode, 23 nL of compounds dissolved in DMSO, positive controls or DMSO only was transferred to the assay plate by a pin tool. The fluorescence intensity in the plates was measured using FDSS 7000EX kinetic plate reader for 2 min at 1 sec intervals.
% is set by controls: 0 for no effect and ±100 for the full control effect; potency is the fitted concentration of half-maximal effect.

5-hydroxytryptamine receptor 2A (Homo sapiens), sequence (P28223 whole entry, looked up): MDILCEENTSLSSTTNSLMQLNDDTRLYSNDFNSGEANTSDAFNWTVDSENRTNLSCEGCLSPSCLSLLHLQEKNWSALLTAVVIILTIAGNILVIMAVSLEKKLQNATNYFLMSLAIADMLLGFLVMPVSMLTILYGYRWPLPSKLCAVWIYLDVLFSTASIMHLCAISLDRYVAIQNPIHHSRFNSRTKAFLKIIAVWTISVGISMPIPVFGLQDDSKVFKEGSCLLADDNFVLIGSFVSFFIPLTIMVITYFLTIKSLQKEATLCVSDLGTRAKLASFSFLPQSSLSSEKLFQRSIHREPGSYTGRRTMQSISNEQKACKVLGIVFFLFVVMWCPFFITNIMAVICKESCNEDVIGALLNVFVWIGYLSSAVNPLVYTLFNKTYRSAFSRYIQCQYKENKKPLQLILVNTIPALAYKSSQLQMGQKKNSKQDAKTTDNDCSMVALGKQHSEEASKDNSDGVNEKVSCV

SMILES	activation	Potency
CCOc1ccc(C(=O)OCCN(CC)CC)cc1	-2.14% [at 35.6 µM] (inactive)	
C(=C(c1ccccc1)c1ccccc1)c1ccccc1	4.07% (inactive)	
Cc1oc(=O)oc1CN1CCN(c2cc3c(cc2F)c(=O)c(C(=O)O)c2n3C(C)S2)CC1 (stereo not given)	-1.3% [at 35.6 µM] (inactive)	
Brc1cc(-c2ccc(Br)c(Br)c2Br)cc(Br)c1Br	-2.3% [at 35.6 µM] (inactive)	
Cc1cc(O)c2c(c1)C(=O)c1cc(O)cc(O)c1C2=O		inactive
CCCCCC[C@@H](O)C/C=C\CCCCCCCC(=O)OC	-1.07% (inactive)	
CN(C)CCOC(c1ccccc1)c1ccc(Br)cc1 (stereo not given)	-0.326% [at 35.6 µM] (inactive)	
CCN(CC)CCNC(C(=O)OCCC(C)C)c1ccccc1 (stereo not given)	-10.2% [at 35.6 µM] (inactive)	
CC1CCC(CO)CC1 (stereo not given)	0.632% (inactive)	
CN1CCCN=C1/C=C/c1cccs1	0.0129% [at 35.6 µM] (inactive)	
O=[N+]([O-])c1nccn1CO[C@@H](CO)[C@H](O)CO	-0.527% [at 35.6 µM] (inactive)	
CCCCCCCCCCCCSCCOCCO	-2.47% [at 35.6 µM] (inactive)	
O=C(Oc1ccccc1)c1ccc2ccccc2c1O	7.83% (inactive)	
CC(=O)c1c(C)c([N+](=O)[O-])c(C(C)(C)C)c([N+](=O)[O-])c1C	-4.65% (inactive)	
COC(=O)CC(=O)C(C)(C)C	-0.178% (inactive)	
CN(C(=O)CN(CCO)CC(=O)N(C)C(C)(C)Cc1ccccc1)C(C)(C)Cc1ccccc1	-0.804% [at 35.6 µM] (inactive)	
CCCn1cc[n+](C)c1C	-3.53% (inactive)	
CCN(CC)C(=O)c1ccc(O)c(OC)c1	0.765% [at 35.6 µM] (inactive)	
CC(=O)c1ccc2c(c1)Cc1ccccc1-2	-0.377% (inactive)	
CCc1c(C(=O)NN2CCCCC2)nn(-c2ccc(Cl)cc2Cl)c1-c1ccc(Br)cc1	-2.95% (inactive)	

SMILES	activation	Potency
Cc1ccc(C)c([N+](=O)[O-])c1	-0.721% (inactive)	
CN(C/C=C/c1ccccc1)Cc1cccc2ccccc12	3.49% [at 35.6 µM] (inactive)	
O=C(CCCCCCC(=O)Nc1ccccc1)NO	-10.1% [at 35.6 µM] (inactive)	
C=CC(=O)N1CCOCC1	0.347% (inactive)	
Cc1c(C(=O)O)c(O)cc2c1C(=O)c1c(O)c([C@@H]3O[C@H](CO)[C@@H](O)[C@H](O)[C@H]3O)c(O)c(O)c1C2=O		inactive
CC(C)=CC=O	0.314% (inactive)	
CNCCCCOc1ccccc1Cc1ccccc1		10.7 µM (active)
CCN(CC)c1ccc2c(c1)Oc1cc(N(CC)CC)ccc1C21OC(=O)c2ccccc21		21.3 µM (active)
CCCCCC(C)OC(=O)COc1ccc(Cl)c2cccnc12 (stereo not given)	19.8% (inactive)	
CCCOC(=O)c1c(Cl)c(Cl)c(Cl)c(Cl)c1C(=O)OCCC	-1.31% (inactive)	
COCCc1ccc(OCC2CO2)cc1 (stereo not given)	-12.7% [at 35.6 µM] (inactive)	
N#CSCSc1nc2ccccc2s1	9.23% (inactive)	
COc1cc(Cl)c(OC)cc1N	0.209% (inactive)	
C=C(C)C(=O)OCc1ccccc1	-1.19% (inactive)	
Cc1cccc(NC(=S)N(C)C)c1	-1.08% (inactive)	
CCCCCCCCS(=O)(=O)O	-0.371% (inactive)	
O=C1Nc2ccc([N+](=O)[O-])cc2C1=O	-6.13% (inactive)	
Cc1cc(-c2ccc(N=Nc3cc(S(=O)(=O)O)c4ccccc4c3N)c(C)c2)ccc1N=Nc1cc(S(=O)(=O)O)c2ccccc2c1N	-1.11% (inactive)	
CCN(CC)c1ccc(N=Nc2ccccc2)cc1	8.6% (inactive)	
NCCCC(N)(C(=O)O)C(F)F (stereo not given)	1.68% [at 35.6 µM] (inactive)	
